Rows were chosen to be rich in hits. Some 1.8% of all compounds tested hit in one or more screens of this group.
VDR inh: Inhibitors of the vitamin D receptor (VDR): qHTS; Vitamin D3 receptor (Homo sapiens), P11473; AID 504847, 2011; Potency, µM, inactives show max response, negative = inhibition, most hits filed as inhibitors; VDR-SRC2-3 peptide fluorescence polarization, 2 h; actives 0.93% (n = 400,000); further: on the % scale 0 is the no-effect control and ±100 the full control effect
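Reagent solutions, kept cold and dark, are dispensed first; compounds are then pinned in at 23 nl, plates briefly spun, and incubated 2 h at ambient temperature. Inhibition of VDR–SRC2-3 peptide binding is read by fluorescence polarization.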
TrxR1 substrate: qHTS Assay for Substrates of Mammalian Selenoprotein Thioredoxin Reductase 1 (TrxR1): qHTS. purified TrxR1 substrate turnover, NADPH consumption readout. actives 0.01% (n = 390,000). Thioredoxin reductase 1, cytoplasmic (Rattus norvegicus), O89049. Potency, µM (top dose mostly 114 µM), for the others: top-dose activity change, negative = substrate turnover; further: on the % scale 0 is the no-effect control and ±100 the full control effect; nearly all actives have a fitted effect of over 50% in size
Target sequence (O89049 whole entry, looked up): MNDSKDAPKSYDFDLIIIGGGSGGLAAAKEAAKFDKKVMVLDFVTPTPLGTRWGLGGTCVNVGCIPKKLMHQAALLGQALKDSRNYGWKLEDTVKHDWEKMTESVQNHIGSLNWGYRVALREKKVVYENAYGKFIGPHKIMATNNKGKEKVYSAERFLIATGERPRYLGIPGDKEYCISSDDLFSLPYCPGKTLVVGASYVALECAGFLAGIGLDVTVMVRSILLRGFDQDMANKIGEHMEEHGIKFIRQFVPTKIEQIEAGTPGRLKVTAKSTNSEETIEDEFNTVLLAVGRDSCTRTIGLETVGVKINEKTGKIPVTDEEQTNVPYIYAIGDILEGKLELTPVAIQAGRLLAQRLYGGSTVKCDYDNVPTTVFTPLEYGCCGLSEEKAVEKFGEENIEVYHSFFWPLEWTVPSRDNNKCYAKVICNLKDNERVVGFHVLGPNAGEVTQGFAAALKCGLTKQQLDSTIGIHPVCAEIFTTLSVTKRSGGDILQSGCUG
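Rat TrxR1, dispensed at 90 nM, was prereduced with 400 uM NADPH (final) for 5 min at ~22 deg C, then incubated with compound 15 min before 400 uM selenite. A first-read NADPH fluorescence drop versus no-compound background flagged substrates.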
Vif-A3G inh: qHTS for Inhibitors of Vif-A3G Interactions: qHTS; DNA dC->dU-editing enzyme APOBEC-3G (Homo sapiens), Q9HC16; Potency, µM (highest dose often 46.1 µM), without a hit: at the top dose activity, negative = active, hits mostly inhibitors; actives 0.076% (n = 410,000); AID 602310, 2012; HeLa A3G-eYFP + Vif (tagged APOBEC3G with the HIV-1 protein that degrades it), YFP fluorescence, overnight; further: on the % scale 0 is the no-effect control and ±100 the full control effect; nearly all actives have a fitted effect of over 60% in size
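HeLa cells stably expressing Vif and C-terminally eYFP-tagged A3G, seeded overnight at 37 deg C, then exposed to compound by pintool overnight at 37 deg C. Rise in yellow fluorescence (Ex 488/Em 500-530, Acumen) marks blocked Vif-driven A3G degradation.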
Vif-APOBEC3F blk: qHTS for Inhibitors of Vif-A3F Interactions: qHTS; AID 602313, 2012; actives 0.2% (n = 390,000); HeLa A3F-eYFP + Vif (tagged APOBEC3F with the HIV-1 protein that degrades it), YFP fluorescence increase; Potency, µM (titrated, usually from 46.1 µM), without a hit: at the highest dose activity, negative = active; further: % of control where 0% means no effect; nearly all actives have a fitted effect of over 65% in size
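HeLa cells stably expressing Vif plus C-terminally eYFP-tagged A3F were seeded, incubated overnight at 37 deg C, dosed with compound, incubated overnight again at 37 deg C. Yellow fluorescence (Ex 488/Em 500-530) reported blocked Vif-mediated A3F-eYFP degradation.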
rTrxR1 inhibitor: qHTS Assay for Inhibitors of Mammalian Selenoprotein Thioredoxin Reductase 1 (TrxR1): qHTS; Potency, µM (highest dose often 114 µM), without a hit: at the top dose activity change, negative = inhibition, hits mostly inhibitors; recombinant rTrxR1, NADPH fluorescence consumption, selenite substrate; actives 1% (n = 390,000); Thioredoxin reductase 1, cytoplasmic (Rattus norvegicus), O89049; further: on the % scale 0 is the no-effect control and ±100 the full control effect; nearly all actives have a fitted effect of over 65% in size
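Rat TrxR1 (90 nM in the dispensed reagent) was pre-reduced with 400 uM NADPH for 5 min at room temperature, then incubated with compound for 15 min. After 400 uM selenite was added, NADPH fluorescence (Ex 340/Em 450 nm) was followed for 8 min.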
The depositor's hits bear a star; ? = inconclusive; . = not tested or not shown; [ ] = remark or other dose. The call rests on the fitted dose curve; in most records, active means well fitted curve in the direction sought with a large enough effect; inconclusive means small, poorly fitted or top-dose-only effect, or another doubt; inactive means no such curve, though single readings can be large; an effect the other way counts as inactive or inconclusive. Potency means the concentration at half of the fitted maximal effect.

SMILES	VDR inh	TrxR1 substrate	Vif-A3G inh	Vif-APOBEC3F blk	rTrxR1 inhibitor
CCCCN(CCC(=O)O)c1ccc(/C=C/c2ccnc3ccccc23)cc1	.	1%	?	.	-1%
CCc1ccc(NC(=O)Cn2c(SCc3ccc(C)cc3)nc3ccncc32)cc1	-3%	-13%	-11%	.	-15%
CC(=O)n1cc(N(C(=O)CCl)c2ccccc2)c2ccccc21	?	0%	-19%	16%	0.63µM*
Cc1ccc(CCNC(=O)CS(=O)Cc2nc(-c3ccccc3F)oc2C)cc1 (centres undefined)	-14%	2%	1%	-2%	32µM*
CC[C@]1(c2cccc(C)c2)C(=O)N(C(=O)OC)N1C(=O)OC	?	5%[57.1 µM]	-2%	5%	1.6µM*
O=C(COC(=O)/C=C/c1ccco1)Nc1ncc(Cl)cc1Cl	-12%	-5%	0%	0%	50µM*
Cc1cc(C)cc(C(=O)C[n+]2cccc(Br)c2)c1	.	1%	0%	.	-6%
S=c1[nH]nc(NCCCN2CCOCC2)s1	89µM*	1%	3%	-5%	-16%
CC(C)N1C(=O)/C(=C/c2nc3ccccc3c(=O)n2-c2ccccc2)c2ccccc21	71µM*	-6%	-19%	5%	-7%
COc1ccc(Cl)cc1NC(=O)CCCS(=O)(=O)c1nc(-c2ccc(OC)c(OC)c2)cc(C(F)(F)F)n1	?	36%	-26%	1%	22%
CC(C)=CCC1=C(O)c2ccccc2C(=O)C1=O	25µM*	.	.	.	.
COCCNc1oc(-c2ccco2)nc1S(=O)(=O)c1ccccc1	-21%	-5%	3%	2%	-29%
Cc1noc(C)c1C(=O)N1CCC[C@@]2(CCN(c3cccc(-c4ccccc4)c3)C2)C1	40µM*	.	.	.	.
COC(=O)Nc1ccc(Cl)c(Cl)c1	6%	.	.	.	.
CCc1cc(/C=C/c2ccnc3ccccc23)ccc1N(C)C	.	3%[0.0914 µM]	?	.	-1%
Cc1cccc(C)c1NC(=O)c1nc(S(=O)(=O)Cc2ccccc2)ncc1Cl	?	2%	-13%	9%	16µM*
O=C(CN1C(=O)S/C(=C\c2ccccn2)C1=O)Nc1ccccc1	-2%	1%	2%	-5%	33%
NC(=O)c1c(N)sc2c1CCCC2	-28%	4%	0%	2%	50µM*
CCNc1ncc2nc(-c3cn(C)c4ccccc34)c(=O)n(Cc3ccc(F)cc3)c2n1	0%	.	.	.	.
CC(C)(C)n1ncc2c(=O)n(Cc3cccc(Oc4ccccc4)c3)cnc21	.	-4%	3%	.	2%
CN[C@@H](CCCN=C(N)N)C(=O)N[C@@H](CCCCN)C(=O)N1CCC[C@H]1C(=O)N[C@@H](Cc1c[nH]c2ccccc12)C(=O)N[C@H](C(=O)N[C@H](CC(C)C)C(=O)O)C(C)(C)C	7%	.	.	.	.
O=C(Nc1cccc(F)c1)/C(=C/c1ccco1)NC(=O)c1ccco1	-1%	-17%	-3%	3%	45µM*
N#CC1c2ccccc2C=CN1C(=O)N(c1ccccc1)c1ccccc1 (centres undefined)	71µM*	-7%[57.1 µM]	-18%	1%	0%[57.1 µM]
CC1(C)CC(=O)C(C(C2=C(O)CC(C)(C)CC2=O)c2ccc([N+](=O)[O-])cc2)C(=O)C1 (centres undefined)	?	-8%	2%	5%	?
O=c1c2ccccc2oc2ccc(-c3ccoc3)cc12	.	14%	?	.	?
SMILES	VDR inh	TrxR1 substrate	Vif-A3G inh	Vif-APOBEC3F blk	rTrxR1 inhibitor
O=S(=O)(c1ccc(Cl)cc1)N1CCOCC1	2%	-1%	1%	.	7%
FC(F)(F)c1nc(=S)c2ccccc2[nH]1	?	-2%	-4%	1%	4.5µM*
CCN1CCN(C2=C(NS(=O)(=O)c3ccc(C)cc3)C(=O)c3ccccc3C2=O)CC1	-3%	-2%	-2%	-4%	79µM*
O=c1cc(-c2ccccc2)oc2cc(O)c(O)c(O)c12	-14%	1%	1%	0%	9%
Cc1ccnc2ccc(N)cc12	.	6%	-3%	.	13%
Cc1cccc(CS(=O)(=O)c2ncc(Cl)c(C(=O)Nc3nc4ccc(F)cc4s3)n2)c1	-23%	5%	1%	3%	3.2µM*
C1=Cc2ccccc2/C1=C\c1ccc2c(c1)OCO2	.	-3%	-5%	.	-13%
Cc1nn(-c2ccccc2)c(Cl)c1CN(C(=O)CCl)c1ccc(Cl)cc1	?	-10%	-22%	-12%	22µM*
CC(C)(C)n1ncc2c(=O)n(Cc3ccc(F)cc3Cl)cnc21	.	1%	5%	.	2%
CCOc1ccccc1NC(=O)c1nc(S(=O)(=O)Cc2ccccc2F)ncc1Cl	.	10%	1%	.	?
COC(=O)Cc1nnc(SCC(=O)Nc2ccccc2)c2ccccc12	79µM*	-6%	-5%	-3%	50µM*
CCOc1cc(/C=C2/C(=N)N3C(=NC2=O)SN=C3S(C)(=O)=O)ccc1OC(=O)c1ccco1	?	-11%	-7%	13µM*	-21%
CC1CCCN(CCC(=O)c2ccc(Br)cc2)C1 (centres undefined)	79µM*	10%[11.4 µM]	-23%	0%	?
CCNC(=O)COc1ccc(/C=C2\COc3ccccc3C2=O)cc1OC	35µM*	4%	?	-6%	?
CC(=O)NC1[C@H]([C@H](O)[C@H](O)CO)OC(C(=O)O)=C[C@H]1N=C(N)N (some centres undefined)	3%	.	.	.	.
COc1cccc(CN2CC(C(=O)NCCc3ccc(C)o3)CCC2=O)c1 (centres undefined)	?	7%	-6%	7%	20µM*
O=C(Nc1nnc(C2CCCCC2)s1)C1CCN(C(=O)c2ccco2)CC1	7%	-3%	0%	.	-14%
COc1cc(/C=C/C(=O)c2ccccc2O)cc(OC)c1OC	32µM*	-10%	?	10%	50µM*
Cc1ccc(S(=O)(=O)N2CCOCC2)cc1NC(=O)COc1ccc(C(=O)c2ccccc2)cc1	89µM*	2%	1%	-1%	12%
Cc1ccc2c(c1)c1c3n2CCN(C(=O)CCl)C3CCC1 (centres undefined)	?	10%	-10%	18%	7.9µM*
O=c1c(-c2cccc(F)c2)nc2cncnc2n1Cc1ccccc1Cl	12%	.	.	.	.
COc1ccc2nc(NC(=O)c3nc(S(=O)(=O)Cc4ccccc4)ncc3Cl)sc2c1	2%	-4%	-22%	5%	-7%
O=C(/C=C/c1ccco1)N(Cc1ccccc1)C1CCS(=O)(=O)C1 (centres undefined)	-5%	6%[11.4 µM]	-4%	-9%	-76%

Bioassay records as filed in PubChem BioAssay.
